Only some compounds are listed: those with a hit (about 2.4% of all), similar ones and a draw of the others.
Pol kappa inh-1 = inhibitors of human DNA polymerase kappa; hit rate 0.53% among 400,000; Q9UBT6; purified Pol kappa, fluorescent DNA synthesis assay, 10 min; AID 588579; Potency, µM (top dose mostly 107 µM), for inactives: top-dose activity, negative = inhibition, actives largely listed as inhibitors; further: potency means the concentration at half of the fitted maximal effect; on the % scale 0 is the no-effect control and ±100 the full control effect
Target sequence (Q9UBT6 whole entry, looked up): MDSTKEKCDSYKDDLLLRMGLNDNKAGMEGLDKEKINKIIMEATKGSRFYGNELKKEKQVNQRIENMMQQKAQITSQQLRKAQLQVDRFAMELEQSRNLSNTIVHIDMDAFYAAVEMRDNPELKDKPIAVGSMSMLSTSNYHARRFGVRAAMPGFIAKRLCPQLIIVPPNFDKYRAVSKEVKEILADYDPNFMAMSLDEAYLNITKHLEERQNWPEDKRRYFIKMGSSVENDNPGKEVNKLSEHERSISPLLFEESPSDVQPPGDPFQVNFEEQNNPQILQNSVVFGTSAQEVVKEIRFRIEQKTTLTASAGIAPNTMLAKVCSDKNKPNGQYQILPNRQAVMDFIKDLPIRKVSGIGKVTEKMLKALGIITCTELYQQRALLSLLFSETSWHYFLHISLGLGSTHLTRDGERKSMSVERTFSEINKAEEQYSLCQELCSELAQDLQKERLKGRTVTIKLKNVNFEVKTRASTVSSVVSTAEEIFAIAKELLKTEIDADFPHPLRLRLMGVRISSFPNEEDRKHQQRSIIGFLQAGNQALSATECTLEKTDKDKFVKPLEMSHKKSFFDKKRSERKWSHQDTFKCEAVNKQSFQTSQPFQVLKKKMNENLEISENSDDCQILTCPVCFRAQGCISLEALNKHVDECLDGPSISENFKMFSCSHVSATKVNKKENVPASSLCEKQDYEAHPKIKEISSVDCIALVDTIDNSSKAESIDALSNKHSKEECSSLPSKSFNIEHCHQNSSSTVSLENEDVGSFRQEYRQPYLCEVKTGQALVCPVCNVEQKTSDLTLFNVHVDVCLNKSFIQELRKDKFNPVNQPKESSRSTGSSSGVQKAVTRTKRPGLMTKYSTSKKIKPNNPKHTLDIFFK
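10 nM Pol kappa preincubated 15 min at room temperature with compounds, then reaction started with substrate at 50 nM final. Fluorescence read kinetically at 0 and 10 min; buffer-only wells served as negative control.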
Pol eta inh-1 = DNA polymerase eta (human) inhibition; Q9Y253; recombinant Pol eta, fluorescent DNA replication assay; Potency, µM (titrated, usually from 114 µM), without a hit: at the top dose activity change, negative = inhibition, hits mostly inhibitors; hit rate 1.2% among 390,000; further: potency means the concentration at half of the fitted maximal effect; on the % scale 0 is the no-effect control and ±100 the full control effect
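Pol eta at 10 nM preincubated with compounds 15 min at room temperature; reaction started with fluorescent substrate (50 nM final) and read kinetically at 0 and 10 min.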
POLI inh = DNA polymerase iota (human) inhibition; Q9UNA4; Potency, µM (highest dose often 115 µM), without a hit: top-dose activity, negative = inhibition, most hits filed as inhibitors; AID 588590; Pol iota fluorescent replication assay, 10 min; hit rate 1% among 390,000; further: potency means the concentration at half of the fitted maximal effect
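Pol iota at 10 nM preincubated 15 min with compounds at room temperature; reaction started with fluorescent substrate, 50 nM final. Fluorescence read kinetically at 0 and 10 min; buffer-only wells as negative control.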
FEN1 inh-1 = blocks human flap endonuclease 1. Potency, µM (top dose mostly 114 µM), without a hit: top-dose activity change, negative = inhibition, most hits filed as inhibitors. AID 588795. Recombinant FEN1 flap cleavage, fluorescence, 15 min. hit rate 0.35% among 390,000; further: potency means the concentration at half of the fitted maximal effect; on the % scale 0 is the no-effect control and ±100 the full control effect; nearly all actives have a fitted effect of over 65% in size
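Reaction started by adding substrate (50 nM final) to 10 nM enzyme after 15 min room-temperature compound preincubation. Reads at 0 and 15 min, with data normalized and fitted to a four-parameter Hill equation.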
WRN helicase inh-1 = WRN helicase (human) inhibition; hit rate 0.46% among 360,000; Potency, µM (top dose mostly 114 µM), for inactives: at the highest dose activity change, negative = inhibition, hits mostly inhibitors; Q14191; WRN helicase unwinding, fluorescent forked duplex, kinetic; further: potency means the concentration at half of the fitted maximal effect; on the % scale 0 is the no-effect control and ±100 the full control effect; nearly all actives have a fitted effect of over 55% in size
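Kinetic fluorescence helicase assay: unwinding of a quenched forked DNA duplex (100 nM final) with 2 mM ATP final raises red fluorescence (525/598 nm). Compounds sat 15 min at room temperature with 20 nM WRN beforehand.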
Pol beta inh = inhibitors of human DNA polymerase beta; P06746; Pol beta primer extension/strand displacement, fluorescence kinetic; Potency, µM (series often up to 114 µM), for inactives: at the top dose activity change, negative = inhibition, hits mostly inhibitors; hit rate 1.3% among 340,000; AID 485314; further: potency means the concentration at half of the fitted maximal effect; on the % scale 0 is the no-effect control and ±100 the full control effect
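Values derive from four-parameter Hill fits of normalized kinetic data: reads at 0 and 10 min following addition of 50 nM substrate to 10 nM Pol beta preincubated 15 min with compound.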
TbPGK inh = validation of Trypanosoma brucei phosphoglycerate kinase inhibitors. shares compounds with Pol kappa inh-1. TbPGK coupled GAPDH assay, Kinase-Glo luminescence. Potency, µM (highest dose often 57.5 µM), for inactives: at the top dose activity change, negative = inhibition, most hits filed as inhibitors. hit rate 79% among 500; further: potency means the concentration at half of the fitted maximal effect; on the % scale 0 is the no-effect control and ±100 the full control effect; nearly all actives have a fitted effect of over 65% in size
Pol iota confirm = Confirm cherry-picked inhibitors of human polymerase iota. shares compounds with Pol kappa inh-1. Pol iota primer extension, TAMRA/BHQ fluorescence. hit rate 77% among 1,500. Potency, µM, hits mostly inhibitors; further: potency means the concentration at half of the fitted maximal effect
GALK confirm = galactokinase (human) inhibition, confirmation. purified GALK, Kinase-Glo ATP depletion luminescence. Potency, µM (top dose mostly 115 µM), without a hit: at the highest dose activity, negative = inhibition, usual class: inhibitors. shares compounds with Pol eta inh-1. hit rate 70% among 150. AID 2015
Redox cycling = generates H2O2 by redox cycling, flagging GALK artifacts. AID 2035. hit rate 40% among 150. Phenol red-HRP H2O2 redox cycling, absorbance 600 nm. Potency, µM (titrated, usually from 115 µM), for inactives: at the highest dose activity change, negative = H2O2 signal, hits mostly inhibitors. shares compounds with Pol eta inh-1
HEK293 viability = HEK-293 cytotoxicity, GALK inhibitor secondary | shares compounds with Pol eta inh-1 | HEK-293 viability, ATP luminescence (CellTiter-Glo), 24/48 h | Potency, µM (titrated, usually from 46.1 µM), without a hit: at the highest dose activity change, negative = cytotoxicity, actives largely listed as inhibitors | hit rate 10% among 170 | AID 2547; further: potency means the concentration at half of the fitted maximal effect; on the % scale 0 is the no-effect control and ±100 the full control effect
Pol kappa inh-2 = confirmation of human DNA polymerase kappa inhibitors; shares compounds with Pol eta inh-1; purified Pol-kappa, fluorescent strand-displacement substrate; Potency, µM, hits mostly inhibitors; hit rate 76% among 920; further: potency means the concentration at half of the fitted maximal effect
Pol eta inh-2 = confirmation of human DNA polymerase eta inhibitors. Pol eta primer extension, TAMRA/BHQ fluorescence, 10 min. AID 720502. Potency, µM, most hits filed as inhibitors. shares compounds with Pol eta inh-1. hit rate 64% among 2,600; further: potency means the concentration at half of the fitted maximal effect
FEN1 inh-2 = confirmation of human FEN1 inhibitors. shares compounds with FEN1 inh-1. FEN1 flap cleavage, TAMRA/BHQ2 fluorogenic DNA substrate. Potency, µM, most hits filed as inhibitors. hit rate 79% among 880. AID 720498; further: potency means the concentration at half of the fitted maximal effect; nearly all actives have a fitted effect of over 60% in size
WRN helicase inh-2 = WRN helicase inhibition, cherry-pick retest; shares compounds with WRN helicase inh-1; WRN helicase DNA unwinding, fluorescence kinetic; Potency, µM (highest dose often 57.1 µM), without a hit: top-dose activity, negative = inhibition, hits mostly inhibitors; hit rate 63% among 610; AID 720497; further: potency means the concentration at half of the fitted maximal effect; nearly all actives have a fitted effect of over 65% in size
TO displacement = DNA binding via thiazole orange displacement; shares compounds with WRN helicase inh-1; thiazole orange DNA binding displacement, fluorescence; Potency, µM (series often up to 57.1 µM), without a hit: at the highest dose activity change, negative = inhibition, actives largely listed as inhibitors; hit rate 10% among 610;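 further: drop in dye fluorescence marks compound binding to DNA; potency means the concentration at half of the fitted maximal effect; on the % scale 0 is the no-effect control and ±100 the full control effect; nearly all actives have a fitted effect of over 60% in size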
BLM counter = blocks human BLM helicase in WRN counterscreen; hit rate 60% among 610; Recombinant BLM helicase DNA unwinding, red fluorescence; Potency, µM (titrated, usually from 57.1 µM), for the others: top-dose activity change, negative = inhibition, most hits filed as inhibitors; shares compounds with WRN helicase inh-1; AID 720503; further: potency means the concentration at half of the fitted maximal effect; nearly all actives have a fitted effect of over 60% in size
* marks the source's active call; other numbers are inactive results; i = inactive; ? = inconclusive; . = not tested or not shown; [ ] = another dose, or the depositor's remark. The call rests on the fitted dose curve; in most records, active means well fitted curve in the direction sought with a large enough effect; inconclusive means small, poorly fitted or top-dose-only effect, or another doubt; inactive means no such curve, though single readings can be large; an effect the other way counts as inactive or inconclusive.

SMILES	Pol kappa inh-1	Pol eta inh-1	POLI inh	FEN1 inh-1	WRN helicase inh-1	Pol beta inh	Pol iota confirm	Pol kappa inh-2	Pol eta inh-2	FEN1 inh-2	WRN helicase inh-2	TO displacement	BLM counter	others
O=C(c1cccc(-n2cccc2)c1)N1CCN(S(=O)(=O)c2ccccc2)CC1	18µM*	8.9µM*	8.9µM*	?	18µM*	.	4.2*	.	8.5*	.	4.3µM*	?	1.1µM*
COc1ccc(Cl)cc1N1C(=O)[C@@H]2C(c3cccc(OC)c3OC)=NO[C@@H]2C1=O	-14%	2%	?	4%	-2%	25%	.	.	.	.	.	.	.
Cc1nc2ccc(C(=O)O)cc2c2c1CC(C)S2 (centres undefined)	32µM*	2.5µM*	5µM*	?	32µM*	22µM*	19*	.	9.5*	.	19µM*	-18%	?
O=C1c2cccc(NCCNCCO)c2C(=O)c2cccc(NCCNCCO)c21	28µM*	7.1µM*	45µM*	4µM*	7.1µM*	.	19*	19*	.	.	6.1µM*	1.2µM*	7.6µM*
CCn1c(N2CCN(C(=O)/C=C/c3ccccc3)CC2)nc2ccccc21	-16%	-5%	3%	-14%	-4%	-1%	.	.	.	.	.	.	.
CCCCN(C(=O)c1cccc(N2C(=O)c3ccccc3C2=O)c1)c1c(N)n(CC(C)C)c(=O)[nH]c1=O	11%	-12%	21%	2%	5%	.	.	.	.	.	.	.	.
Cn1nnc(NC(=O)c2ccc(C(C)(C)C)cc2)n1	4%	-9%	14%	11%	5%	37%	.	.	.	.	.	.	.
O=C(C1=C(O)C(=O)N(CCCn2ccnc2)C1c1ccc(F)cc1)c1ccco1 (centres undefined)	.	.	.	.	.	0%	.	.	.	.	.	.	.
Cc1cc(C)c(S(=O)(=O)/N=C2\C=C(Nc3ccc(C(=O)O)cc3)C(=O)c3ccccc32)c(C)c1	89µM*	11µM*	14µM*	?	89µM*	22µM*	67*	.	17*	.	22µM*	?	15µM*
CS(=O)(=O)c1ccc2c(c1)sc1nc(=O)c(/C=C3/C=CC(=O)C(O)=C3)c(N)n12	7.9µM*	0.79µM*	4µM*	13µM*	28µM*	3.2µM*	6.7*	.	1.5*	38*	1.9µM*	31%	3µM*	TbPGK inh=?;GALK confirm=19µM*;Redox cycling=?;HEK293 viability=1%
O=C1CC(c2ccc(O)c(O)c2)Oc2c1ccc(O)c2O (centres undefined)	1.8µM*	0.79µM*	1.6µM*	3.5µM*	3.2µM*	0.4µM*	3.4*	.	3.4*	34*	1.1µM*	?	0.96µM*	TbPGK inh=0.92µM*
COc1ccccc1-c1nc2c(c(SCC(=O)Nc3ccc(C)c(C)c3)n1)Cc1c(CO)cnc(C)c1O2	-11%	?	-2%	-8%	.	0%	?	.	?	.	.	.	.
COc1ccc2c(c1)CCc1cnc(N)nc1-2	-16%	-13%	143%	2%	4%	-2%	.	.	.	.	.	.	.
O=C(NCc1cccs1)c1ccc2c(=O)n3nc(Nc4ccccc4)sc3nc2c1	-5%[60.1 µM]	?	-11%	12%	.	?	?	.	.	.	19µM*	158%	3.4µM*
Cc1ccc(/C=C2/C(=O)c3ccc(C(=O)O)cc3C2=O)o1	5µM*	4µM*	?	25µM*	13µM*	25µM*	24*	11*	8.5*	.	.	.	.
O=C(Nc1ccc2oc(=O)ccc2c1)c1ccc(-c2cccc([N+](=O)[O-])c2)o1	-9%	32µM*	47%	?	10µM*	2.8µM*	21*	.	.	.	?	?	1.5µM*
Cc1cc(C)cc(N(CC(=O)NC(C)(C)C)C(=O)CCC(=O)Nc2nccs2)c1	12%	-6%	15%	2%	4%	10%	.	.	.	.	.	.	.
CSC1SCC2C(=O)N(C)C(C(C)C)C(=O)OCC(NC(=O)c3cnc4ccccc4n3)C(=O)NC(C)C(=O)N(C)C1C(=O)N(C)C(C(C)C)C(=O)OCC(NC(=O)c1cnc3ccccc3n1)C(=O)NC(C)C(=O)N2C (centres undefined)	-100%	-99%	0.32µM*	0.56µM*	0.53µM*	.	1.5*	0.75*	1.5*	0.6*	0.34µM*	?	0.54µM*
CCN(CC)CCCNc1ccc2ncn3c4ccc(O)cc4c(=O)c1c23	79µM*	?	?	10µM*	25µM*	.	42*	.	.	8.5*	22µM*	i	-62%
O=C1CCN(Cc2ccc(Br)cc2)CCN1CCO	6%	-2%	-11%	7%	-2%	5%	.	.	.	.	.	.	.

Source: PubChem
